Test [1] can be described thus: rapamycin-like changes in RPL19A-GFP expression – cell-based, S. cerevisiae, multiplex flow cytometry, primary screen (AID 1862; in the data active = percent of DMSO control GFP below about 86%;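 also: lower values mimic rapamycin by blocking the RPL19A rise seen in DMSO cells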). The note with it: S. cerevisiae RPL19A-GFP strain, flow cytometry fluorescence, 3 h; at 10 µM; stronger effect = lower value. A general note: A flow cytometer gives signals particle by particle.
Test [2] is described as follows: TOR pathway RTG branch CIT2 reporter changes – S. cerevisiae, GFP fusion, multiplex flow cytometry, primary screen (AID 1870;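 active = percent response above a set limit, the screen-wide mean plus 3 SD, cut at about 130% in these data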;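 also: barcoded CIT2-GFP strain pooled with four other GFP strains with rapamycin as positive control; median GFP fluorescence per well over plate mean of DMSO wells so 100% = DMSO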). The conditions noted are these: S. cerevisiae CIT2-GFP expression, 3 h, at 10 µM, stronger effect = higher value.
Test [3] can be described thus: TOR pathway LAP4-GFP level changes – S. cerevisiae, multiplex flow cytometry, primary screen (AID 1873;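 active = GFP signal, as percent of the solvent control, above the screen mean plus 3 SD, about 149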). The note with it: S. cerevisiae LAP4-GFP expression, 3 h, at 10 µM, stronger effect = higher value.
Test [4] can be described thus: yeast AGP1-GFP level changes, GLN3 branch – cell-based, multiplex flow cytometry, S. cerevisiae, primary screen (AID 1887;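 active = GFP signal above the screen-wide mean plus 3 SD, that is over about 124.5% of the solvent control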;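 also: AGP1-GFP fusion strain of S. cerevisiae within a five-strain barcoded multiplex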). The conditions noted are these: 3 h, at 10 µM, stronger effect = higher value.
Test [5] is described as follows: reduced mouse 2C T cell binding to pMHC/ICAM-1 vesicles – MLPCN validation set, flow cytometry, LFA-1/ICAM-1 modulator project, pilot screen (AID 2523;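 active = response below a set limit, under 55% cells CD8-positive and vesicle-bound, and CD8 cells' 90th-percentile brightness under 279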;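 as to vesicle binding response: mean PE anti-B7-1 fluorescence of CD8+ cells relative to row control; 100% = QL9-loaded vesicles with DMSO vehicle in the same plate row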). The conditions noted are these: 2C mouse CD8+ T cells, at 7 µM, stronger effect = lower value; double positive events: measured here: CD8+/vesicle+ event percentage.
Test [6] concerns the target Integrin beta-1 (Homo sapiens) + Integrin alpha-4 (Homo sapiens) (UniProt P13612+P05556). Nature of the test: alpha4beta1 integrin LIBS antibody binding reduction – U937 cells, HUTS-21 mAb, flow cytometry, validation set, VLA-4 allosteric modulator project, pilot screen (AID 2674).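 Also: antibody binding induced by the VLA-4 ligand LDV present at three times its Kd; 0% = LDV ligand with antibody and no compound and 100% = antibody without LDV.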 The note with it: HUTS-21 LIBS mAb binding, at 6.7 µM, stronger effect = higher value, binding induced by LDV ligand.

The nature of test [7]: calorie-restriction mimetic ROS inhibitors, yeast – validation compound set, pilot screen (AID 2706;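 active = superoxide response below 65% of plate, a cut near 3 SD across the whole screen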;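 also: yeast exposed to compound for one week at 30 degrees C before staining; 100% = mean of all compound wells on the same plate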). The conditions noted are these: S. cerevisiae aging, superoxide DHE fluorescence; at 10 µM, stronger effect = lower value.
For test [8], the target named is Beta-adrenergic receptor kinase 1 (Homo sapiens) (UniProt P25098). The experiment in a line: GRK2 binders displacing RNA aptamer, biochemical, validation, human GRK2, bead flow cytometry (AID 488806;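 active = aptamer binding inhibition above 30%, about 3 SD of noise from non-fluorescent compounds; inactive = inhibition at or below 30%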). The conditions noted are these: bead-bound GRK2, FAM-aptamer displacement, at 10 µM, stronger effect = higher value.
Test [9] concerns the target Beta-2 adrenergic receptor (Homo sapiens) (UniProt P07550). Nature of the test: agonist-induced loss of surface beta2AR – cell-based, FAP fluorogen, flow cytometry, validation set, pilot screen (AID 504459;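 active = percent response above 42, roughly 3 SD of non-fluorescent test compounds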;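 also: agonist-driven loss of surface beta2AR via internalization measured by FAP dye flow cytometry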). The conditions noted are these: Am2.2-beta2AR cells, at 10 µM, stronger effect = higher value.
The target of test [10] is AP-2 complex subunit beta (Homo sapiens) (UniProt P63010). Nature of the test: beta-arrestin/AP2 interaction blockers – biochemical, validation set, GST-AP2 beads, flow cytometry, pilot screen (AID 504541;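 active = inhibition above 54%, about 3 SD of non-fluorescent compounds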;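 also: AP2 carries R879A mutation and is captured from E. coli lysate; bead-bound FITC arrestin peptide fluorescence measuring arrestin peptide binding to AP2; 0% = DMSO wells and 100% = excess unlabeled arrestin peptide control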). The conditions noted are these: FITC arrestin peptide, at 10 µM, stronger effect = higher value, AP2 beta2 appendage fragment, R879A mutant.
The nature of test [11]: cytosolic pH regulators acting via V-ATPase – S. cerevisiae, pHLuorin, HTS validation (AID 504600; in the data active = response above about 15%;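 also: plate controls were DMSO for no effect and reference compound for full effect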). The note with it: V-ATPase proton transport, at 10 µM, stronger effect = higher value.
The subject of test [12] is anti-desmoglein-3 scFv antibody binding to human DSG3. The experiment in a line: blockers of pathogenic pemphigus antibody–desmoglein-3 binding – biochemical, validation compound set, bead-based, flow cytometry, pilot screen (AID 588368;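 active = binding below the plate cutoff, the plate median minus 3 SD, with a reading above zero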;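 also: signal is the median channel fluorescence of bead-bound GFP antibody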). The note with it: Protein G beads, DSG3-Fc, scFv-GFP binding, at 10 µM, stronger effect = lower value.
Test [13] is described as follows: Nile Red efflux blockade in pump-expressing yeast – validation compound set, multiplex, phenotypic, pilot screen (AID 588506;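 active = efflux inhibition above 0.42, the validation set average plus 4 SD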;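 also: Nile Red retained in cells so higher fluorescence means more efflux inhibition; 0 = negative control wells and 1 = enniatin B 25 µM full block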). The note with it: S. cerevisiae pump-expressing triplex, Nile Red efflux flow cytometry; at 10 µM; stronger effect = higher value; the pumps come from Candida albicans.
In test [14] the target is ATP-binding cassette sub-family B member 6 (Homo sapiens) (UniProt Q9NP58). Nature of the test: blockers of ABCB6-driven porphyrin uptake – K562-ABCB6 cells, flow cytometry, validation set, pilot screen (AID 588550;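 active = inhibition above the screen-wide mean plus 3 SD, about 51%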;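 also: 0% = DMSO wells and 100% = benzethonium chloride 70 µM positive control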). The conditions noted are these: K562-ABCB6 porphyrin accumulation, 1 h, at 10 µM, stronger effect = higher value.
A short description of test [15]: AML differentiation inducers, ER-HoxA9 marrow cells – cell-based, GFP/MAC1 double positive, flow cytometry, validation set, primary screen (AID 588685;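 active = differentiation response of at least 50%, scaled between solvent and reference control, from cells with both markers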;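 also: compound exposure lasts four days before antibody staining and flow analysis; 0% = DMSO wells and 100% = 5 µM fulvestrant positive control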). The note with it: stronger effect = higher value, normalized: vehicle 0, fulvestrant 100.
A short description of test [16]: TOR pathway GLN3 branch reporter MEP2-GFP changes – S. cerevisiae, multiplex flow cytometry, primary screen (AID 1867;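 active = GFP response, as percent of the DMSO control, above the screen-wide mean plus 3 SD, about 139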;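 also: median GFP channel fluorescence of barcode-gated MEP2-GFP cells measured by flow cytometry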). The note with it: S. cerevisiae MEP2-GFP strain, 3 h, at 10 µM, stronger effect = higher value, 100% means same as DMSO wells.

Inconclusive results are not listed. Active and inactive are the calls of the source.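 The calls were made as follows, unless noted: active = inhibition above 50%, about 3 SD of the validation set; inactive = the rest.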

Five compounds from PubChem BioAssay can be followed below.

Beta-adrenergic receptor kinase 1 (Homo sapiens), sequence (P25098 whole entry, looked up): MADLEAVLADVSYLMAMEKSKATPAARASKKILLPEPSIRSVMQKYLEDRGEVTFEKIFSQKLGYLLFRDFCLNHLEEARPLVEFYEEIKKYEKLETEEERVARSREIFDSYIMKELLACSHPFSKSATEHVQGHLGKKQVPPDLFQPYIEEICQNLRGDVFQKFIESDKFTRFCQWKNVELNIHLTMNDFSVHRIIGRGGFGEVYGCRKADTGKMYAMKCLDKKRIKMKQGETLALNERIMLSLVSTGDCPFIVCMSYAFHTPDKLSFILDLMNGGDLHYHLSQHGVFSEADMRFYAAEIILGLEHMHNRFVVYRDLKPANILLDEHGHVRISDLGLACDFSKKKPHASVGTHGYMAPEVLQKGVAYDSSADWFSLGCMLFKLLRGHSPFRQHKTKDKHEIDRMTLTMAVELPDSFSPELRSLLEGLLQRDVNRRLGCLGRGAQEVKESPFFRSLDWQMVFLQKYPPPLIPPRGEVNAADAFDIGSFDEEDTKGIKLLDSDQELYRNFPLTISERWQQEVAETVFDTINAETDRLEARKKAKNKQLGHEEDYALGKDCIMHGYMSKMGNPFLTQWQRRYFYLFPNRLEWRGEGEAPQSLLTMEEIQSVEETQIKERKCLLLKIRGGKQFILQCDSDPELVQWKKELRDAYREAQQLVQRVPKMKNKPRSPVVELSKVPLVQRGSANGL
Integrin beta-1 (Homo sapiens) + Integrin alpha-4 (Homo sapiens), sequence (P05556 whole entry, looked up): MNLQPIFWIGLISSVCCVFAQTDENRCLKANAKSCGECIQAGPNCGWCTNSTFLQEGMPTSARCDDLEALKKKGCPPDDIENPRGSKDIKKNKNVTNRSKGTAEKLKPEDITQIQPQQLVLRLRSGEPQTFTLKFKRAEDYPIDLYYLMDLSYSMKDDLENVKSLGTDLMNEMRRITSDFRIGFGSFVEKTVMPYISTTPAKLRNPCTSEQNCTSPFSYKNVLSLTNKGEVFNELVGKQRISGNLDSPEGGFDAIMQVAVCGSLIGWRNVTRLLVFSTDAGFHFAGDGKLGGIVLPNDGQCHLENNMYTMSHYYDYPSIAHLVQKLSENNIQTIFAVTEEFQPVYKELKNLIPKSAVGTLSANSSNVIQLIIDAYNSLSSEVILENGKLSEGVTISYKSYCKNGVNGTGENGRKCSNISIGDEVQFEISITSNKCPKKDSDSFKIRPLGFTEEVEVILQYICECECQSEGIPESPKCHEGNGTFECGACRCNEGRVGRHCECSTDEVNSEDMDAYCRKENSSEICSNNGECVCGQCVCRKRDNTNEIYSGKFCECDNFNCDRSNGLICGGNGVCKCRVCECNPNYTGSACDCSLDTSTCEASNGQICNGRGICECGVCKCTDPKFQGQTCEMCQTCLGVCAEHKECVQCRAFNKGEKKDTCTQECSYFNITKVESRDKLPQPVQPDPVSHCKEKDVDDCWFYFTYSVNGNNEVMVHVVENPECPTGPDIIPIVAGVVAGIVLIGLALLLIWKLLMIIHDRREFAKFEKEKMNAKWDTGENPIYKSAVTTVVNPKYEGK
Integrin beta-1 (Homo sapiens) + Integrin alpha-4 (Homo sapiens), sequence (P13612 whole entry, looked up): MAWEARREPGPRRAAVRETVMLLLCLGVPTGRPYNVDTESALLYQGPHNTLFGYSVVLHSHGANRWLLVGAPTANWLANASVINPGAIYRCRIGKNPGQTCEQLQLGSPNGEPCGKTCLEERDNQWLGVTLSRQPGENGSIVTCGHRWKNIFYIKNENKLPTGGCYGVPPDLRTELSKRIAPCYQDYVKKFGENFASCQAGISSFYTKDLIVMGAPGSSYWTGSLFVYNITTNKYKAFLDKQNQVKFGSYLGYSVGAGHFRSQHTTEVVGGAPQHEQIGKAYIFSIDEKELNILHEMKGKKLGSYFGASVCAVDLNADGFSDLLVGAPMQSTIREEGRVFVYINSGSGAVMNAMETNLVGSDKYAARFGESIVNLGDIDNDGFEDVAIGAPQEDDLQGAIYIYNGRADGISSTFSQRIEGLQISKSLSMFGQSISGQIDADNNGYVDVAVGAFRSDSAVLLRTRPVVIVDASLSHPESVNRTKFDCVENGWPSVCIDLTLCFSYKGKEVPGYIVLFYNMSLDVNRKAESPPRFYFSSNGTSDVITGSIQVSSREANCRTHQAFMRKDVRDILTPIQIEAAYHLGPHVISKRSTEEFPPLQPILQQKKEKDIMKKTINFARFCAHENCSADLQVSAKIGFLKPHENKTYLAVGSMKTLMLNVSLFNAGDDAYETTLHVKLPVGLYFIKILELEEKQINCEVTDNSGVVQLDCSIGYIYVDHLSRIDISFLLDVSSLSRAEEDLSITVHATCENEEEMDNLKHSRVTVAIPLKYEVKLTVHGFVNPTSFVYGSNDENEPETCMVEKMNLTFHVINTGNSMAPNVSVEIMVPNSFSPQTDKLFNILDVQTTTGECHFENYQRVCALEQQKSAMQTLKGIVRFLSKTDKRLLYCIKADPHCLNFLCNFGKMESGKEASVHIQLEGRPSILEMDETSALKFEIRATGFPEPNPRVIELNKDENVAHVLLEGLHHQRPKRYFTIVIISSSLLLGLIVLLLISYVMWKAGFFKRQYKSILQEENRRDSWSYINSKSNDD
AP-2 complex subunit beta (Homo sapiens), sequence (P63010 whole entry, looked up, the tested form may be a part, one chain of several): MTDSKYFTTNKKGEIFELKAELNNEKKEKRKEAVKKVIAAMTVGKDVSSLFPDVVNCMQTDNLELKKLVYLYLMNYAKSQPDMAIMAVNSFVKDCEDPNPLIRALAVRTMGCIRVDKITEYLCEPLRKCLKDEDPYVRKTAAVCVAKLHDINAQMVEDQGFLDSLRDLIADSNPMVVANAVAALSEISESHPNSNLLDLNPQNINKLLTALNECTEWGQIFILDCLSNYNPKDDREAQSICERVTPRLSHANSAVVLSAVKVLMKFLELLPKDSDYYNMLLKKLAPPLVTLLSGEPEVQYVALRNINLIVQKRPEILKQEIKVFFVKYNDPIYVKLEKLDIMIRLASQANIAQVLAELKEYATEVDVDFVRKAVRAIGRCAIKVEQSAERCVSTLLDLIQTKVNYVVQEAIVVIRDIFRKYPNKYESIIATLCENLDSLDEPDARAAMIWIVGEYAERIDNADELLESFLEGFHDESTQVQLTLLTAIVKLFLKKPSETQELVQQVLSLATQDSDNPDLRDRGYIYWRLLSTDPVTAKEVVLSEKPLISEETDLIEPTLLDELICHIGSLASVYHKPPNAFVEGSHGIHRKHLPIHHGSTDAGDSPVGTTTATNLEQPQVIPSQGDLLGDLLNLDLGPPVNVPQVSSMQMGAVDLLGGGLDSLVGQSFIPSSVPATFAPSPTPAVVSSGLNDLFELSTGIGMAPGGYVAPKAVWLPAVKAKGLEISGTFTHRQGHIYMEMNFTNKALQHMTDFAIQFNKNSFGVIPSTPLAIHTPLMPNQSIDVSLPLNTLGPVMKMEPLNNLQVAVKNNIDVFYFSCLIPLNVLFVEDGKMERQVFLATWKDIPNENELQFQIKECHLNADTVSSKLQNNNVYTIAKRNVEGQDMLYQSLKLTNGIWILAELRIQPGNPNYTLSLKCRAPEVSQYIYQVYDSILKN
Beta-2 adrenergic receptor (Homo sapiens), sequence (P07550 whole entry, looked up): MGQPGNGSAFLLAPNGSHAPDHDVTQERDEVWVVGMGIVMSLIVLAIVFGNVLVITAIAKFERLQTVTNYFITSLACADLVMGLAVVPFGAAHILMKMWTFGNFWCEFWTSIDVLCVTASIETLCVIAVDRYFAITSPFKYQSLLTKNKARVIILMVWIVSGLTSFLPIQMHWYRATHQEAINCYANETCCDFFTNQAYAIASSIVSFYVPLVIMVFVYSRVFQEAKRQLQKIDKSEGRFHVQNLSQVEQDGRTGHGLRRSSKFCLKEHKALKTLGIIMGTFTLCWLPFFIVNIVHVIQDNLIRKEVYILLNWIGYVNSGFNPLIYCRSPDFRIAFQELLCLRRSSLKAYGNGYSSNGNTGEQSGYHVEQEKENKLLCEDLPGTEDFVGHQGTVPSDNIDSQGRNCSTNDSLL
ATP-binding cassette sub-family B member 6 (Homo sapiens), sequence (Q9NP58 whole entry, looked up): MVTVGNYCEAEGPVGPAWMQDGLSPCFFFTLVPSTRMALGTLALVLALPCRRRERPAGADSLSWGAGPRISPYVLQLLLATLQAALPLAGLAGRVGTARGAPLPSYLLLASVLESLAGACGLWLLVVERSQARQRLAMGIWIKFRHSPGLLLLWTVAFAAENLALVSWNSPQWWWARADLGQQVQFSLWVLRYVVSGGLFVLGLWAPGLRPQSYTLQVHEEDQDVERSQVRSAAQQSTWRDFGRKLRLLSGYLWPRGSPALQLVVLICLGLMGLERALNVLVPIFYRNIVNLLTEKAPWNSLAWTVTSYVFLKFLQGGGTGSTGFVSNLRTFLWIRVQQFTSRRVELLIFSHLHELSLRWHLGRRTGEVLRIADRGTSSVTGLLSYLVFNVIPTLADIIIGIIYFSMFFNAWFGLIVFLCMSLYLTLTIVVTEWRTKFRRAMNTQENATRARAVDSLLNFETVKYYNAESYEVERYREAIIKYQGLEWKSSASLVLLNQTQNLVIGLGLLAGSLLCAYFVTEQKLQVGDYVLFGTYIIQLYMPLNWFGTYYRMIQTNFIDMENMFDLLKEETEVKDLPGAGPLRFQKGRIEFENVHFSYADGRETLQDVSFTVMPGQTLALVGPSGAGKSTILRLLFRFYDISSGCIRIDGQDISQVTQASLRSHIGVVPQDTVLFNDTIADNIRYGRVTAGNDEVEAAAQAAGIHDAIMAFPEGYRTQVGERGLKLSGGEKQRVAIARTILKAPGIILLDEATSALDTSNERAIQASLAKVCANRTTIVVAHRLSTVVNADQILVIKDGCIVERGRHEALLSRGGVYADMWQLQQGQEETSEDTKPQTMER

As usually defined, the inhibition is the change of the read-out against control, counted positive when it falls. For `CC(=O)OCC1OC(n2ccc(=O)[nH]c2=O)C(O)C1O` (stereo not given), in test [1], the percent of DMSO control GFP was 100% (inactive). For the same compound, the percent response of DMSO control in test [2] was 122% (inactive). The GFP response vs DMSO in test [3] is 102% (inactive). In addition, the GFP response, % of DMSO in test [4] is 101% (inactive). Besides, in test [5], the double positive events stood at 60.2%. The vesicle binding response in test [5] is 42.8% (inactive). Also, the figures for the inhibition in test [6], in test [10] and in test [14] were -12.9% (inactive), -6.88% (inactive) and 9% (inactive), respectively. Further, the superoxide response (% of plate) in [7] was 97.6% (inactive). For the same compound, the aptamer binding inhibition in [8] was 1% (inactive). Besides, the response in [9] is -2% (inactive); in test [11], -3.65% (inactive). Also, the binding (% of control) in test [12] is 97.7% (inactive). Besides, the efflux inhibition (fraction of control) in test [13] is -0.26 (inactive). For the same compound, the differentiation response in test [15] was -1.71% (inactive).
In the case of `COc1ccc(CN(C)CCc2ccccn2)cc1OC`, the percent of DMSO control GFP in [1] was 104% (inactive). Further, the percent response of DMSO control in test [2] was 102% (inactive). Also, the GFP response vs DMSO in test [3] is 74.3% (inactive). For the same compound, the GFP response, % of DMSO in [4] is 90.6% (inactive). This compound also yielded a double positive events in test [5] of 55.5%. Moreover, the vesicle binding response in [5] is 91.8% (inactive). Further, the inhibition was -15.4% (inactive) in test [6], -9.53% (inactive) in test [10] and 2% (inactive) in test [14]. In addition, the superoxide response (% of plate) in [7] is 95.8% (inactive). The aptamer binding inhibition in test [8] was 3% (inactive). Besides, the response in test [9] is 6.81% (inactive); in test [11], 20.5% (active). In addition, the binding (% of control) in test [12] was 98.7% (inactive). In test [13], the efflux inhibition (fraction of control) was -0.03 (inactive). Moreover, the differentiation response in test [15] is -28% (inactive).
Consider `O=C1C2C3C=CC(C4CC34)C2C(=O)N1/N=C/c1ccc(-c2ccc([N+](=O)[O-])cc2)o1` (stereo not given), for which, in test [1], the percent of DMSO control GFP is 103% (inactive). For the same compound, the percent response of DMSO control in test [2] is 101% (inactive). For the same compound, the GFP response vs DMSO in test [3] was 85.4% (inactive). For the same compound, in test [4], the GFP response, % of DMSO is 87.7% (inactive). Further, the double positive events in test [5] is 57.9%. The vesicle binding response in test [5] is 153% (inactive). Further, the values for the inhibition in test [6], in test [10] and in test [14] were -0.43% (inactive), 14.3% (inactive) and 7% (inactive), respectively. Also, the superoxide response (% of plate) in [7] is 95.5% (inactive). In addition, in test [8], the aptamer binding inhibition is 4% (inactive). For the same compound, the response in [9] was 25.8% (inactive); in test [11], 1.6% (inactive). Moreover, in test [12], the binding (% of control) is 102% (inactive). Further, the efflux inhibition (fraction of control) in test [13] was 0.19 (inactive). Besides, the differentiation response in test [15] is 0% (inactive).
`COc1cc(/C=C/C(=O)N2CCCC2)cc(OC)c1OC`: the percent of DMSO control GFP in test [1] was 106% (inactive). The percent response of DMSO control in test [2] is 107% (inactive). For the same compound, in test [3], the GFP response vs DMSO is 76.9% (inactive). The GFP response, % of DMSO in test [4] was 100% (inactive). The double positive events in test [5] came out at 61.5%. In addition, in [5], the vesicle binding response is 29.3% (inactive). The inhibition in [6] is 6.81% (inactive); in test [10], -0.17% (inactive); in [14] it was -1% (inactive). Further, in [7], the superoxide response (% of plate) is 95.8% (inactive). Further, the aptamer binding inhibition in test [8] is 5% (inactive). The response was -5.19% (inactive) in test [9] and 0.86% (inactive) in test [11]. The binding (% of control) in test [12] is 95.1% (inactive). Moreover, the efflux inhibition (fraction of control) in [13] is 0.02 (inactive). Also, the differentiation response in test [15] is 12.9% (inactive).
Turning to `NS(=O)(=O)c1cc2c(cc1Cl)NC(CSCc1ccccc1)=NS2(=O)=O`, the percent of DMSO control GFP in test [1] was 97% (inactive). The GFP response vs DMSO is 119% (inactive) in [16] and 84.2% (inactive) in test [3]. Besides, in test [2], the percent response of DMSO control is 118% (inactive). Besides, the double positive events in [5] was determined as 40.1%. The vesicle binding response in test [5] was 27.2% (active). Also, the inhibition in test [6] is -6.15% (inactive); in test [10] it was -7.6% (inactive); in [14], 3% (inactive). Besides, the superoxide response (% of plate) in [7] is 95.7% (inactive). Also, the aptamer binding inhibition in test [8] is 2% (inactive). In addition, the response in test [9] was 5.55% (inactive); in test [11] it was 0.08% (inactive). For the same compound, in test [12], the binding (% of control) is 103% (inactive). The efflux inhibition (fraction of control) in test [13] is -0.24 (inactive). In addition, the differentiation response in test [15] is 13.9% (inactive).
